{"source": "the supplement of paper PMC8728848", "binders": {"B1": {"name": "B725 (Bifidobacterium sp) (protein)", "chain": "MNNTTRAVIATAAIGALLIPLAGCGNTTTSSGKTELTVWSWDASIDRAAKSFMKANPDITVKVSNVGSTEETYTALNNAAQAGSGLPDVTLIEYLAIPQFVHSDTLMDLSKVYNTAKLKDTFTPGTWNSVNINGGLYAMPADSGPMAYFYDKDVFDKAGISEPPTTWDEFYEDAKKIRATGSYITSDSGDAGLFNAMMWAMGGHAYKLNDDKLTINIAKDKGAQRFMDLWQKMRDEDLIDVHTKTWTDDWMKSLGDGSIASLISGAWMANNLLQGVPQATGKFRVALLPTIDGTPINGEYGGSGLAITKKIPDGKLDAAKKFVEYVTTNDEGIDARVSNGSFPATTKTLNQKDFLAKTTLRNTDGSDNEFFGGQKYNEIFSQAAKDVTGKWEFLPFEPYARSVYNDNMGSFFAGKTSFRTAADNWQKALKDYAKDQGFTVQ"}}, "assay_in_all_cases": "glycan array binding signal (z-score within array); higher = stronger binding", "conditions_in_all_cases": "glycan notation: IUPAC condensed, linker removed", "key": {"Fuc(a1-2)Gal": {"biological_target": "Fuc(a1-2)Gal", "in_short": "(§1)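 Glycan array data were curated from 3228 arrays in the Consortium for Functional Glycomics database and kept only where the protein sequence was available. Glycan names were converted to IUPAC-condensed notation, and columns mapping to the same glycan were averaged. The binding signal is a within-array Z-score, averaged across arrays of the same protein sequence at different concentrations or buffers and across linkers. Negative Z-scores can be read as non-binding.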"}, "Fuc(a1-2)Gal(b1-3)GalNAc": {"biological_target": "Fuc(a1-2)Gal(b1-3)GalNAc", "in_short": "as §1"}, "[1]": {"biological_target": "Fuc(a1-2)Gal(b1-3)GlcNAc(b1-2)Man(a1-3)[Fuc(a1-2)Gal(b1-3)GlcNAc(b1-2)Man(a1-6)]Man(b1-4)GlcNAc(b1-4)[Fuc(a1-6)]GlcNAc", "in_short": "as §1"}, "[2]": {"biological_target": "Fuc(a1-2)Gal(b1-3)GlcNAc6S", "in_short": "as §1"}, "Fuc(a1-2)Gal6S(b1-4)Glc": {"biological_target": "Fuc(a1-2)Gal6S(b1-4)Glc", "in_short": "as §1"}, "[3]": {"biological_target": "Fuc(a1-2)[Gal(a1-3)]Gal(b1-4)[Fuc(a1-3)]GlcNAc(b1-3)GalNAc", "in_short": "as §1"}, "[4]": {"biological_target": "Fuc(a1-2)[Gal(a1-4)]Gal(b1-4)GlcNAc", "in_short": "as §1"}, "[5]": {"biological_target": "Fuc(a1-2)[GalNAc(a1-3)]Gal(b1-4)Glc", "in_short": "as §1"}, "[6]": {"biological_target": "Fuc(a1-2)[GalNAc(a1-3)]Gal(b1-4)[Fuc(a1-3)]GlcNAc", "in_short": "as §1"}, "[7]": {"biological_target": "Fuc(a1-3)[Gal(b1-4)]GlcNAc(b1-3)Gal(b1-4)[Fuc(a1-3)]GlcNAc(b1-3)Gal(b1-4)[Fuc(a1-3)]GlcNAc", "in_short": "as §1"}, "[8]": {"biological_target": "Fuc(a1-3)[Gal(b1-4)]GlcNAc(b1-3)GalNAc", "in_short": "as §1"}, "Fuc(b1-3)GlcNAc": {"biological_target": "Fuc(b1-3)GlcNAc", "in_short": "as §1"}, "[9]": {"biological_target": "Gal(a1-3)Gal(b1-4)GlcNAc(b1-2)Man", "in_short": "as §1"}, "[10]": {"biological_target": "Gal(a1-3)Gal(b1-4)GlcNAc(b1-3)GalNAc", "in_short": "as §1"}, "[11]": {"biological_target": "Gal(b1-3)[Fuc(a1-4)]GlcNAc(b1-3)Gal(b1-4)[Fuc(a1-3)]GlcNAc", "in_short": "as §1"}, "[12]": {"biological_target": "Gal(b1-3)[GlcNAc(b1-6)]GalNAc", "in_short": "as §1"}, "[13]": {"biological_target": "Gal(b1-4)GalNAc(a1-3)[Fuc(a1-2)]Gal(b1-4)GlcNAc", "in_short": "as §1"}, "[14]": {"biological_target": "Gal(b1-4)GlcNAc(b1-2)Man(a1-3)[Gal(b1-4)GlcNAc(b1-2)Man(a1-6)]Man(b1-4)GlcNAc(b1-4)[Fuc(a1-6)]GlcNAc", "in_short": "as §1"}, "[15]": {"biological_target": "Gal(b1-4)GlcNAc(b1-2)Man(a1-3)[Gal(b1-4)GlcNAc(b1-2)Man(a1-6)][Gal(b1-4)GlcNAc(b1-4)]Man(b1-4)GlcNAc(b1-4)[Fuc(a1-6)]GlcNAc", "in_short": "as §1"}, "[16]": {"biological_target": "Gal(b1-4)GlcNAc(b1-3)Gal(b1-4)Glc", "in_short": "as §1"}, "[17]": {"biological_target": "Gal(b1-4)GlcNAc(b1-3)Gal(b1-4)GlcNAc(b1-3)Gal(b1-4)GlcNAc", "in_short": "as §1"}, "[18]": {"biological_target": "Gal(b1-4)GlcNAc(b1-3)Gal(b1-4)GlcNAc(b1-3)Gal(b1-4)GlcNAc(b1-2)Man(a1-3)[Gal(b1-4)GlcNAc(b1-3)Gal(b1-4)GlcNAc(b1-3)Gal(b1-4)GlcNAc(b1-2)Man(a1-6)]Man(b1-4)GlcNAc(b1-4)GlcNAc", "in_short": "as §1"}, "[19]": {"biological_target": "Gal(b1-4)GlcNAc(b1-3)Gal(b1-4)GlcNAc(b1-3)Gal(b1-4)GlcNAc(b1-2)Man(a1-3)[Gal(b1-4)GlcNAc(b1-3)Gal(b1-4)GlcNAc(b1-3)Gal(b1-4)GlcNAc(b1-2)Man(a1-6)]Man(b1-4)GlcNAc(b1-4)[Fuc(a1-6)]GlcNAc", "in_short": "as §1"}, "[20]": {"biological_target": "Gal(b1-4)GlcNAc(b1-3)Gal(b1-4)GlcNAc(b1-3)Gal(b1-4)GlcNAc(b1-2)[Gal(b1-4)GlcNAc(b1-3)Gal(b1-4)GlcNAc(b1-3)Gal(b1-4)GlcNAc(b1-6)]Man(a1-6)[Gal(b1-4)GlcNAc(b1-3)Gal(b1-4)GlcNAc(b1-3)Gal(b1-4)GlcNAc(b1-2)Man(a1-3)]Man(b1-4)GlcNAc(b1-4)[Fuc(a1-6)]GlcNAc", "in_short": "as §1"}, "[21]": {"biological_target": "Gal(b1-4)GlcNAc(b1-3)Gal(b1-4)GlcNAc(b1-3)Gal(b1-4)GlcNAc(b1-3)Gal(b1-4)GlcNAc(b1-2)Man(a1-3)[Gal(b1-4)GlcNAc(b1-3)Gal(b1-4)GlcNAc(b1-3)Gal(b1-4)GlcNAc(b1-3)Gal(b1-4)GlcNAc(b1-2)Man(a1-6)]Man(b1-4)GlcNAc(b1-4)GlcNAc", "in_short": "as §1"}, "[22]": {"biological_target": "Gal(b1-4)GlcNAc(b1-3)Gal(b1-4)GlcNAc(b1-3)Gal(b1-4)GlcNAc(b1-3)Gal(b1-4)GlcNAc(b1-2)Man(a1-3)[Gal(b1-4)GlcNAc(b1-3)Gal(b1-4)GlcNAc(b1-3)Gal(b1-4)GlcNAc(b1-3)Gal(b1-4)GlcNAc(b1-2)Man(a1-6)]Man(b1-4)GlcNAc(b1-4)[Fuc(a1-6)]GlcNAc", "in_short": "as §1"}}, "note": "This is one part of a sample in which the strongest signals are shown more often than they occur.", "data": [{"binder": "B1", "values": [{"measurement": "glycan array binding signal (z-score)", "setting": "Fuc(a1-2)Gal", "value": -0.221}, {"measurement": "glycan array binding signal (z-score)", "setting": "Fuc(a1-2)Gal(b1-3)GalNAc", "value": -0.216}, {"measurement": "glycan array binding signal (z-score)", "setting": "[1]", "value": -0.181}, {"measurement": "glycan array binding signal (z-score)", "setting": "[2]", "value": -0.234}, {"measurement": "glycan array binding signal (z-score)", "setting": "Fuc(a1-2)Gal6S(b1-4)Glc", "value": -0.199}, {"measurement": "glycan array binding signal (z-score)", "setting": "[3]", "value": -0.208}, {"measurement": "glycan array binding signal (z-score)", "setting": "[4]", "value": -0.23}, {"measurement": "glycan array binding signal (z-score)", "setting": "[5]", "value": -0.222}, {"measurement": "glycan array binding signal (z-score)", "setting": "[6]", "value": -0.217}, {"measurement": "glycan array binding signal (z-score)", "setting": "[7]", "value": -0.21}, {"measurement": "glycan array binding signal (z-score)", "setting": "[8]", "value": -0.216}, {"measurement": "glycan array binding signal (z-score)", "setting": "Fuc(b1-3)GlcNAc", "value": -0.226}, {"measurement": "glycan array binding signal (z-score)", "setting": "[9]", "value": -0.214}, {"measurement": "glycan array binding signal (z-score)", "setting": "[10]", "value": -0.225}, {"measurement": "glycan array binding signal (z-score)", "setting": "[11]", "value": -0.203}, {"measurement": "glycan array binding signal (z-score)", "setting": "[12]", "value": -0.224}, {"measurement": "glycan array binding signal (z-score)", "setting": "[13]", "value": -0.218}, {"measurement": "glycan array binding signal (z-score)", "setting": "[14]", "value": -0.204}, {"measurement": "glycan array binding signal (z-score)", "setting": "[15]", "value": -0.231}, {"measurement": "glycan array binding signal (z-score)", "setting": "[16]", "value": 6.34}, {"measurement": "glycan array binding signal (z-score)", "setting": "[17]", "value": 6.94}, {"measurement": "glycan array binding signal (z-score)", "setting": "[18]", "value": 5.11}, {"measurement": "glycan array binding signal (z-score)", "setting": "[19]", "value": 4.38}, {"measurement": "glycan array binding signal (z-score)", "setting": "[20]", "value": 7.51}, {"measurement": "glycan array binding signal (z-score)", "setting": "[21]", "value": 5.3}, {"measurement": "glycan array binding signal (z-score)", "setting": "[22]", "value": 4.85}]}]}
